The source of these data is PubChem BioAssay (NCATS).

SMILES strings stand for the structures. “And” between values parts separate entries of the source, which are not always exact repeats. Identical values can stand only once. Inconclusive results are not listed. The source made the active and inactive calls. Calls follow the shape of the full dose curve.

The nature of one experiment: qHTS Assay for Lipid Storage Modulators (AID 1519). As to activity change, negative = inhibition: % is scaled to controls: 0 for no effect and ±100 for the full control effect. The following applies: Drosophila S3 cells, BODIPY lipid droplet/cell ratio, laser cytometry; at 25.7 µM (top of the series); cells loaded with oleic acid. The method, boiled down: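 Cells seeded at 5,000 per well were treated with compounds over a concentration series and loaded with oleic acid (400 uM, as added). Lipid droplet fluorescence (488 nm excitation, 500-530 nm channel) was read by laser-scanning cytometry and normalized to 20 uM Triacsin C.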
(In qHTS, concentration-response curves come from the screen itself.)
With `C[N+]1(C)CCC(=C(c2ccccc2)c2ccccc2)CC1`, the activity change, negative = inhibition was 0.0072% (inactive).

For the compound `CCOC(=O)Nc1ccc2c(c1)N(C(=O)CCN1CCOCC1)c1ccccc1S2`, the activity change, negative = inhibition was -4.54% (inactive).

Regarding `CCCCNc1ccc(C(=O)OCCOCCOCCOCCOCCOCCOCCOCCOCCOC)cc1`, the activity change, negative = inhibition was -1.21% (inactive).

For the compound `COc1cc(C)nc(-n2nc(C)cc2OC)n1`, the activity change, negative = inhibition was -0.43% (inactive).

`NS(=O)(=O)c1cc(C(=O)O)cc(N2CCCC2)c1Oc1ccccc1`: the activity change, negative = inhibition was -4.05% (inactive).

On to `CN1CCC(OC(c2ccccc2)c2ccccc2)CC1`, for which the activity change, negative = inhibition was -2.89% (inactive).

On to `CCOC(=O)c1ccc(N)cc1`, for which the activity change, negative = inhibition was 4.88% (inactive).

With `CCc1cc(Cl)c(OC)c(C(=O)NC[C@@H]2CCCN2CC)c1O`, the activity change, negative = inhibition is -7.25% (inactive).

In the case of `Cc1c(-c2ccccc2)oc2c(C(=O)OCCN3CCCCC3)cccc2c1=O`, the activity change, negative = inhibition is 1.6% (inactive).

On to `COc1cc(C(=O)NCc2ccc(OCCN(C)C)cc2)cc(OC)c1OC`, for which the activity change, negative = inhibition is -1.74% (inactive).

For the compound `CCCCc1cc2ccccc2c(OCCN(C)C)n1`, the activity change, negative = inhibition is -1.95% (inactive).

As for `N=C(N)N1CCc2ccccc2C1`, the activity change, negative = inhibition is -0.877% (inactive).

As to `Cc1cc(-c2ccccc2)nnc1NCCN1CCOCC1`, the activity change, negative = inhibition is 1.62% (inactive).

Consider `Nc1ccc(S(=O)(=O)Nc2cnc3ccccc3n2)cc1`, for which the activity change, negative = inhibition was -4.76% (inactive).

For `Nc1ccc(C(=O)NCC(=O)O)cc1`, the activity change, negative = inhibition is -0.313% (inactive).

As for `CCCc1ncc(C[n+]2ccccc2C)c(N)n1`, the activity change, negative = inhibition is -1.66% (inactive).

Consider `CC[C@H](c1ccc(O)cc1)[C@@H](CC)c1ccc(O)cc1`, for which the activity change, negative = inhibition is -3.44% (inactive).

Still in this experiment, the particulars now being: Drosophila S3 cells, BODIPY lipid droplet/cell ratio, laser cytometry; at 57.5 µM (top of the series); cells loaded with oleic acid.
Take `CCN1CCCC(OC(=O)C(c2ccccc2)c2ccccc2)C1` (stereo not given): the activity change, negative = inhibition was -10.7% (inactive).

As for `CN(C)CCOC(=O)C(c1ccccc1)C1(O)CCCC1` (stereo not given), the activity change, negative = inhibition was 8.35% (inactive).

For `CC(=O)NCCCCCC(=O)O`, the activity change, negative = inhibition was 4.31% (inactive).

In the case of `CCCCC(CC)CN1CN(CC(CC)CCCC)CC(C)(N)C1` (stereo not given), the activity change, negative = inhibition is 3.27% (inactive).

Turning to `CC(=O)Nc1ccc(S(=O)(=O)Nc2ccc([N+](=O)[O-])cc2)cc1`, the activity change, negative = inhibition was 7.58% (inactive).

As to `COC(=O)C(c1ccccc1Cl)N1CCc2sccc2C1` (stereo not given), the activity change, negative = inhibition is 8.17% (inactive).

`COc1ccc(CN(CCN(C)C)c2ncccn2)cc1`: the activity change, negative = inhibition was 7.7% (inactive).

`CC(C(=O)O)c1cccc(Oc2ccccc2)c1` (stereo not given): the activity change, negative = inhibition was 9.66% (inactive).

Consider `CC(C)NCC(O)c1ccc2ccccc2c1` (stereo not given), for which the activity change, negative = inhibition is 9.75% (inactive).

Consider `O=C(O)P(=O)(O)O`, for which the activity change, negative = inhibition is 3.11% (inactive).

`CCCCCN=C(N)N/N=C/c1c[nH]c2ccc(OC)cc12`: the activity change, negative = inhibition was 10.2% (inactive) and 3.1% (inactive).

Consider `CCN(CC)CCOc1ccc2c(c1)C(=O)c1cc(OCCN(CC)CC)ccc1-2`, for which the activity change, negative = inhibition was 7.59% (inactive).

On to `C[N+]12CCC(CC1)C(OC(=O)C(O)(c1ccccc1)c1ccccc1)C2` (stereo not given), for which the activity change, negative = inhibition was 1.37% (inactive).

For `CC(=O)NO`, the activity change, negative = inhibition was 3.44% (inactive).

With `Cc1ncc(CO)c(C=O)c1O`, the activity change, negative = inhibition is -6.06% (inactive).

With `CCC(Cc1c(I)cc(I)c(N)c1I)C(=O)O` (stereo not given), the activity change, negative = inhibition was 4.6% (inactive).

On to `OCCOCCN1CCN(C2=Nc3ccccc3Sc3ccccc32)CC1`, for which the activity change, negative = inhibition is 5.93% (inactive).

`O=C1C(=O)c2ccccc2C(O)=C1C1CCC(c2ccc(Cl)cc2)CC1` (stereo not given): the activity change, negative = inhibition was 10.1% (inactive).

Still in this experiment, the particulars now being: Drosophila S3 cells, BODIPY lipid droplet/cell ratio, laser cytometry; measured here: cell count channel max response; cells loaded with oleic acid.
With `C[N+]1(C)CCC(=C(c2ccccc2)c2ccccc2)CC1`, the max response was found to be 2.33%.

As to `CCN1CCCC(OC(=O)C(c2ccccc2)c2ccccc2)C1` (stereo not given), the max response is -5.03%.

With `CCOC(=O)Nc1ccc2c(c1)N(C(=O)CCN1CCOCC1)c1ccccc1S2`, the max response was -0.906%.

For the compound `CN(C)CCOC(=O)C(c1ccccc1)C1(O)CCCC1` (stereo not given), the max response worked out at 13.8%.

As for `CCCCNc1ccc(C(=O)OCCOCCOCCOCCOCCOCCOCCOCCOCCOC)cc1`, the max response is -3.1%.

As for `CC(=O)NCCCCCC(=O)O`, the max response is 6.35%.

For the compound `CCCCC(CC)CN1CN(CC(CC)CCCC)CC(C)(N)C1` (stereo not given), the max response came to 28.9%.

As for `CC(=O)Nc1ccc(S(=O)(=O)Nc2ccc([N+](=O)[O-])cc2)cc1`, the max response is 4.05%.

For `COC(=O)C(c1ccccc1Cl)N1CCc2sccc2C1` (stereo not given), the max response was 3.08%.

Consider `COc1ccc(CN(CCN(C)C)c2ncccn2)cc1`, for which the max response amounted to 6.82%.

On to `COc1cc(C)nc(-n2nc(C)cc2OC)n1`, for which the max response is -1.69%.

`NS(=O)(=O)c1cc(C(=O)O)cc(N2CCCC2)c1Oc1ccccc1`: the max response is -4.21%.

With `CN1CCC(OC(c2ccccc2)c2ccccc2)CC1`, the max response was -24.7%.

Turning to `CCOC(=O)c1ccc(N)cc1`, the max response was -2.21%.

For `CCc1cc(Cl)c(OC)c(C(=O)NC[C@@H]2CCCN2CC)c1O`, the max response is -16.4%.

`Cc1c(-c2ccccc2)oc2c(C(=O)OCCN3CCCCC3)cccc2c1=O`: the max response came to 5.61%.

Take `COc1cc(C(=O)NCc2ccc(OCCN(C)C)cc2)cc(OC)c1OC`: the max response is -6.84%.

For `CC(C(=O)O)c1cccc(Oc2ccccc2)c1` (stereo not given), the max response was 14.6%.

On to `CC(C)NCC(O)c1ccc2ccccc2c1` (stereo not given), for which the max response stood at 8.22%.

`O=C(O)P(=O)(O)O`: the max response was determined as 17.9%.

For the compound `CCCCCN=C(N)N/N=C/c1c[nH]c2ccc(OC)cc12`, the max response is 15.4% and 9.7%.

In the case of `CCN(CC)CCOc1ccc2c(c1)C(=O)c1cc(OCCN(CC)CC)ccc1-2`, the max response was -3.23%.

In the case of `CCCCc1cc2ccccc2c(OCCN(C)C)n1`, the max response was -12.7%.

With `N=C(N)N1CCc2ccccc2C1`, the max response was -5.56%.

Turning to `C[N+]12CCC(CC1)C(OC(=O)C(O)(c1ccccc1)c1ccccc1)C2` (stereo not given), the max response was 13%.

For `CC(=O)NO`, the max response amounted to 22.2%.

Regarding `Cc1cc(-c2ccccc2)nnc1NCCN1CCOCC1`, the max response is -6.4%.

In the case of `Nc1ccc(S(=O)(=O)Nc2cnc3ccccc3n2)cc1`, the max response is -5.93%.

With `Cc1ncc(CO)c(C=O)c1O`, the max response was -8.99%.

As to `CCC(Cc1c(I)cc(I)c(N)c1I)C(=O)O` (stereo not given), the max response was 19.5%.

With `OCCOCCN1CCN(C2=Nc3ccccc3Sc3ccccc32)CC1`, the max response came out at 10.4%.

As for `Nc1ccc(C(=O)NCC(=O)O)cc1`, the max response is -0.767%.

Take `CCCc1ncc(C[n+]2ccccc2C)c(N)n1`: the max response came out at 1.76%.

As to `O=C1C(=O)c2ccccc2C(O)=C1C1CCC(c2ccc(Cl)cc2)CC1` (stereo not given), the max response worked out at 7.54%.

Turning to `CC[C@H](c1ccc(O)cc1)[C@@H](CC)c1ccc(O)cc1`, the max response was -23%.
